RORgamma inh: qHTS for inhibitors of ROR gamma transcriptional activity; Drosophila S2 Gal4-RORgamma UAS-luciferase reporter, 20 h; Nuclear receptor ROR-gamma (Mus musculus), P51450; Potency, µM (doses to about 53.6 µM), without a hit: at the top dose activity change, negative = inhibition, actives largely listed as inhibitors; actives 5.4% (n = 310,000); note: nearly all actives have a fitted effect of over 60% in size
Target sequence (P51450 whole entry, looked up, the tested form may be a part): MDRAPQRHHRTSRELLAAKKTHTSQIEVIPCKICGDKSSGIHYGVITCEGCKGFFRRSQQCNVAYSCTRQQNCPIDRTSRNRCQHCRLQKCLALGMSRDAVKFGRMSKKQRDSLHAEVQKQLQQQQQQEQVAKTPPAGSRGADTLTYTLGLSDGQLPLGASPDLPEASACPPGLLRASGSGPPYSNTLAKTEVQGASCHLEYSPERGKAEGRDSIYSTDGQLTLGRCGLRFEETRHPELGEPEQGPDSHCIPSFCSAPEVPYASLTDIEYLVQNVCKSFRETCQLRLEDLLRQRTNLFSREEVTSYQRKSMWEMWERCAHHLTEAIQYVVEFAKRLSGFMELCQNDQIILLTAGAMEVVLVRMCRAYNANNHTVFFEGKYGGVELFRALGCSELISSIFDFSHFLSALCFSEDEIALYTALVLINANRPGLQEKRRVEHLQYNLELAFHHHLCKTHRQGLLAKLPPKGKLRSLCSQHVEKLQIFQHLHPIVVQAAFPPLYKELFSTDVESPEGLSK
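Stable Schneider cell line, Gal4 DNA-binding domain fused to ROR gamma, UAS-luciferase. Cmpd 1 hr RT → CuSO4 700 uM final → 20 hr RT → luciferase reagent 10 min → luminescence.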
PLK1 PBD block: qHTS for Inhibitors of PLK1-PDB (polo-like kinase 1 - polo-box domain): Primary Screen | AID 720504, 2013 | actives 2.8% (n = 360,000) | Serine/threonine-protein kinase PLK1 (Homo sapiens), P53350 | Plk1 PBD binding of FITC phosphopeptide, fluorescence polarization | Potency, µM, inactives show max response, negative = inhibition, hits mostly inhibitors; note: series mostly up to about 57 µM; nearly all actives have a fitted effect of over 65% in size
Sfp PPTase inh: qHTS Assay for Inhibitors of Bacillus subtilis Sfp phosphopantetheinyl transferase (PPTase); Potency, µM, for the others: largest response in the series, negative = inhibition, most hits filed as inhibitors; actives 3.5% (n = 310,000); Biochemical Sfp PPTase activity, qHTS; AID 1490, 2009;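 note: the enzyme is Sfp with the accession as filed and its product quenches rhodamine fluorescence; 0% = enzyme reaction without inhibitor and -100% = no enzyme wells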
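After 15 min at room temperature with compound, 15 nM Sfp received 5 uM rhodamine-CoA plus 12.5 uM BHQ-2-ybbR (50 mM Hepes pH 7.6, 10 mM MgCl2). Rate came from the fluorescence difference over 30 min, ex 525/em 598 nm.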
ALDH1A1 inh: qHTS Assay for Inhibitors of Aldehyde Dehydrogenase 1 (ALDH1A1). actives 7.3% (n = 220,000). Aldehyde dehydrogenase 1A1 (Homo sapiens), P00352. Potency, µM (doses to about 75.3 µM), for the others: at the top dose activity, negative = inhibition, actives largely listed as inhibitors. Purified ALDH1A1, NADH fluorescence, propionaldehyde substrate; active = well fitted inhibition curve with a large enough effect, not every such curve was filed as active; inconclusive = small, poorly fitted or top-dose-only effect, or another doubt; inactive = no such curve, though single readings can be large or run the other way;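 note: plate controls were no enzyme wells and a reference inhibitor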
VP16 counter: VP16 counterscreen qHTS for inhibitors of ROR gamma transcriptional activity; Drosophila S2 Gal4-VP16 UAS-luciferase, luminescence, 20 h; Potency, µM (top dose mostly 53.6 µM), for the others: at the highest dose activity, negative = inhibition, actives largely listed as inhibitors; actives 3.5% (n = 310,000); AID 2546, 2010;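 note: Gal4-VP16 expression switched on by copper sulfate through the metallothionein promoter; nearly all actives have a fitted effect of over 50% in size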
Starred values were filed as active, the others as inactive; ! = repeats disagree; [ ] = dose if it differs, or a comment. In the library only some 12% were active in any assay of this set; here they are far more common. Unless noted, calls come from the whole dose curve; as a rule, active = well fitted curve in the direction sought with a large enough effect; inconclusive = small, poorly fitted or top-dose-only effect, or another doubt; inactive = no such curve, though single readings can be large; an effect the other way counts as inactive or inconclusive. Unless noted, % is set by controls: 0 for no effect and ±100 for the full control effect; potency is the fitted concentration of half-maximal effect.

Results for CCOC(=O)C1CCN(CC(=O)N2C(C)CCCC2C)CC1 (centres undefined) ?
RORgamma inh: -1%; PLK1 PBD block: -8%; Sfp PPTase inh: inconclusive; ALDH1A1 inh: 11µM*; VP16 counter: -9%

What do the screens show for `Cc1ccc(NC(=O)Cc2nnc(SCC(=O)NC3CCCC3)n2C)c(C)c1`?
RORgamma inh: 3%; PLK1 PBD block: -18%; Sfp PPTase inh: 20%; VP16 counter: 0%

Results for CCCCC/C=C\C/C=C\C/C=C\CCCCCCC(=O)NCCCC(=O)O ?
RORgamma inh: 3%; Sfp PPTase inh: 22%; ALDH1A1 inh: -2%; VP16 counter: -2%

Results for CCOC(=O)NC(=O)CSc1cc(C)c2cc(C)cc(C)c2n1 ?
RORgamma inh: 32%; PLK1 PBD block: -22%; Sfp PPTase inh: 45µM*; ALDH1A1 inh: -10%; VP16 counter: 10%

How did C=CCn1c(CNc2ccccc2)nnc1SCC(=O)N/N=C/c1ccccc1O do in these assays?
RORgamma inh: 10µM*; PLK1 PBD block: 1%; Sfp PPTase inh: 8%; ALDH1A1 inh: inconclusive; VP16 counter: 16µM*

How did C=CCn1c(-c2cccc(OCC)c2)n[nH]c1=S do in these assays?
RORgamma inh: 5µM*; PLK1 PBD block: -14%; Sfp PPTase inh: -4%; ALDH1A1 inh: -4%; VP16 counter: 18µM*

Results for CC(C)C(=O)NC(=S)/C=C1/N(C)c2ccccc2C1(C)C ?
RORgamma inh: 3.5µM*; PLK1 PBD block: -27%; Sfp PPTase inh: inconclusive; ALDH1A1 inh: 8.9µM*; VP16 counter: 4µM*

Results for Cc1cccn2c(CN(C)CCC3CCCCO3)c(C(=O)N3CCCCC3)nc12 (centres undefined) ?
RORgamma inh: 0%; PLK1 PBD block: -4%; Sfp PPTase inh: -6%; ALDH1A1 inh: 3.2µM*; VP16 counter: 0%

Results for CCOC(=O)c1c(C)oc2c(CN3CCN(C)CC3)c(Br)c(OC)c(O)c12 ?
RORgamma inh: inconclusive; PLK1 PBD block: -3%; Sfp PPTase inh: inconclusive; ALDH1A1 inh: inconclusive; VP16 counter: 18µM*

What do the screens show for `CC(C)CN(C(=O)CSc1nnc2ccccn12)C1CCS(=O)(=O)C1` (centres undefined)?
PLK1 PBD block: -9%

What do the screens show for `CCOc1ccc(NC(=O)Nc2cc(-c3ccccc3)sc2C(=O)OC)cc1`?
RORgamma inh: -12%; PLK1 PBD block: -11%; Sfp PPTase inh: 19%; ALDH1A1 inh: -5%; VP16 counter: 4%

Results for C/C(=N/OC(=O)c1c(-c2ccccc2Cl)noc1C)c1cnccn1 ?
RORgamma inh: 19%; PLK1 PBD block: 1%; Sfp PPTase inh: 7%; ALDH1A1 inh: inconclusive; VP16 counter: 4%

Results for c1ccc(Cc2nnc3sc(-c4ccc5c(c4)OCO5)nn23)cc1 ?
PLK1 PBD block: 20µM*

Results for COc1ccc2c(c1)-c1nc(/N=C/c3ccccc3O)sc1CC2 ?
RORgamma inh: 27%; PLK1 PBD block: -11%; Sfp PPTase inh: -19%; ALDH1A1 inh: 28µM*; VP16 counter: -4%

What do the screens show for `COCOc1ccc(OC)cc1C(=O)/C=C/c1ccc(OC)c(Br)c1`?
RORgamma inh: -14%; Sfp PPTase inh: -4%; ALDH1A1 inh: 3%; VP16 counter: -4%

Results for COc1cc(O)c(C(CC(=O)N2CCCC(C)C2)c2ccc3c(c2)OCO3)c(OC)c1 (centres undefined) ?
RORgamma inh: 3.5µM*; PLK1 PBD block: 4%; Sfp PPTase inh: 11%; VP16 counter: -7%

How did CCc1nc2c(OCc3ccc(OC(F)F)cc3)cccn2c1N(C)C(=O)c1ccc(OC)cc1 do in these assays?
PLK1 PBD block: -5%

How did COc1ccc(-n2nc(C(=O)NCC(=O)N3CCN(c4ccccn4)CC3)c3ccccc3c2=O)cc1OC do in these assays?
RORgamma inh: 4%; PLK1 PBD block: -5%; Sfp PPTase inh: 26%; ALDH1A1 inh: 0%; VP16 counter: -28%

How did COc1cc(/C=N/NC(=O)c2ccncc2)ccc1OC(=O)c1cccc(Br)c1 do in these assays?
RORgamma inh: -28%; PLK1 PBD block: -7%; Sfp PPTase inh: -20%; VP16 counter: -22%

What do the screens show for `Cc1c(NS(=O)(=O)c2ccc3c(c2)OCCO3)cccc1-c1nc2cccnc2s1`?
RORgamma inh: inconclusive; PLK1 PBD block: 3%; Sfp PPTase inh: 21%; ALDH1A1 inh: 16µM*; VP16 counter: -2%

Results for COc1ccc(CNC(=O)CN(C(=O)c2ccc(CN3CCOCC3)o2)C2CCCC2)cc1 ?
RORgamma inh: inconclusive; PLK1 PBD block: -1%; Sfp PPTase inh: -2%; ALDH1A1 inh: 11µM*; VP16 counter: 11%

What do the screens show for `Cc1ccccc1-c1ccc2ncnc(NC3CC3)c2c1`?
RORgamma inh: inconclusive; Sfp PPTase inh: 2%; ALDH1A1 inh: -11%; VP16 counter: inconclusive

What do the screens show for `C=CCc1cccc(/C=N/NC(=O)C(C)Nc2cccc(C)c2)c1O` (centres undefined)?
RORgamma inh: 0.04µM*; PLK1 PBD block: -10%; Sfp PPTase inh: 35%; ALDH1A1 inh: -1%; VP16 counter: 2.5µM*

How did O=c1[nH][nH]c(=S)n1-c1ccccc1C(F)(F)F do in these assays?
RORgamma inh: 4%; Sfp PPTase inh: 7.9µM*; VP16 counter: -3%

How did CCCOC(=O)c1c(-c2ccc(C)cc2C)csc1NC(=O)C1C2CCC(O2)C1C(=O)O (centres undefined) do in these assays?
RORgamma inh: 7%; PLK1 PBD block: 12µM*; Sfp PPTase inh: inconclusive; ALDH1A1 inh: inconclusive; VP16 counter: 4%

What do the screens show for `CCCCC1=CC2=CC(=O)C(C)(OC(=O)CC)C(=O)C2=CN1Cc1ccco1` (centres undefined)?
RORgamma inh: -4%; PLK1 PBD block: -30%; Sfp PPTase inh: inconclusive; ALDH1A1 inh: -2%[13.5 µM]; VP16 counter: -1%

Results for COc1ccc(NC(=O)CCCN2C(=O)C3C4C=CC(C4)C3C2=O)c(OC)c1 (centres undefined) ?
RORgamma inh: inconclusive; PLK1 PBD block: 2%; Sfp PPTase inh: 8%; ALDH1A1 inh: 13µM*; VP16 counter: -15%

What do the screens show for `COC(=O)CCC(C)C1CCC2C3C(O)C[C@@H]4CC(O)CC[C@@]4(C)C3CC(O)[C@]12C` (some centres undefined)?
RORgamma inh: 11%; Sfp PPTase inh: -12%; ALDH1A1 inh: 13%; VP16 counter: -2%

How did Cc1ccc(S(=O)(=O)N2[C@H](CC(=O)c3ccc(F)cc3)OC[C@@H]2C)cc1 do in these assays?
PLK1 PBD block: -8%

Screens (PubChem)
